Results reported in ChEMBL document CHEMBL4888484, “Replenishing the malaria drug discovery pipeline: Screening and hit evaluation of the MMV Hit Generation Library 1 (HGL1) against asexual blood stage Plasmodium falciparum ,using a nano luciferase reporter read-out” (2022).
The campaign covered roughly 150,000 compounds. About 540 (0.36%) showed an effect of 50% or more. Many of the other results were omitted from the sample, so strong results are more common in it than they were.

Tested on: Plasmodium falciparum
Assay: Primary screen in NF54 nanoGlo assay, in single point, at 2uM, 72h; a lower Z score goes with more inhibition
Assay type: functional, Erythrocyte
Details: timepoint 72 hour

| Structure (SMILES) | % Inhibition | Z score |
| --- | --- | --- |
| Cc1nn(C)cc1-c1nn(-c2nc(C3CC3)cc(C(F)(F)F)n2)c(-c2cn(C)nc2C)c1C | 46% | 0.79 |
| CCc1nc2cc(N3CCC(C(=O)NCc4cc(F)cc(F)c4)CC3)cnc2nc1CC | -5% | 0.82 |
| COCCN(Cc1cc2ccc(Cl)cc2nc1N1CCC[C@H](CO)C1)C(=O)c1sccc1C | 2% | -0.41 |
| Cc1ccccc1S(=O)(=O)N1CCN(c2c(C)n(-c3ccccc3)c(=O)n(C)c2=O)CC1 | 36% | -0.1 |
| COc1nccnc1NCC1(N(C)C)CCCCC1 | 2% | -0.41 |
| CN1C(=O)[C@@H]2CC[C@H]1CN(C1CCN(c3ncc4ccc(F)cc4n3)CC1)C2 | 3% | -0.38 |
| O=C(O)c1ccccc1-c1cc(O)cc(CC[C@H]2CCCCN2)c1 | -15% | 2.8 |
| CN1CCN(C2(CNc3ccnc4ccccc34)CCCC2)CC1 | 99% | -9.07 |
| CCOc1ccccc1C(=O)N1CCC[C@](c2nnnn2CCC(C)C)(N(C)C)C1 | -2% | 0.29 |
| O=C(NC1CC1c1ccc(F)cc1)N1CCN(c2ccccc2O)CC1 (configuration not stated) | -7% | 1.5 |
| N#Cc1nccnc1O[C@H]1CCCN(C(=O)NCc2ccc(Cl)cc2)C1 | -10% | 1.77 |
| CCOc1ccc(C2c3[nH]c4ccccc4c3C[C@H]3C(=O)N(C4CCCCCCC4)CC(=O)N23)cc1OC (some centres not stated) | 12% | -1.52 |
| CC1=NO[C@H](C(=O)NCC2(Cn3ccnc3C)CC2)C1 | -4% | 0.75 |
| COc1ccc(-c2oc(C)c(C)[n+]2[O-])cc1OC | 71% | 0.43 |
| O=C(NC1CC1C1CCCCC1)N1CCS(=O)(=O)CC1 (configuration not stated) | 77% | -9.17 |
| Cc1ccc(-c2cc(C(=O)Nc3ncccc3Cl)c3ccccc3n2)s1 | 3% | -0.34 |
| Cn1c(-c2ccccc2)cn2cc(-c3ccc(F)cc3)nc12 | 38% | -0.19 |
| Cn1cncc1CC(=O)Nc1ccnc(NC(=O)OC(C)(C)C)c1 | 94% | -14.52 |
| C[C@H]1[C@@H]2[C@@H](O)C([C@H](C)C(=O)NC3CCCCC3)CC[C@@]2(C)CC[C@@H]1NC(=O)CC(C)(C)C (some centres not stated) | 69% | -5.14 |
| CCCc1nc(NC[C@H]2CC[C@H](CO)CC2)no1 | -12% | 1.18 |
| O=C(CCc1ccc(Cl)c(C(F)(F)F)c1)N1CC[C@H](N2CCc3ccccc3C2)C1 | 50% | -7.74 |

| Structure (SMILES) | % Inhibition | Z score |
| --- | --- | --- |
| COc1ccc(F)cc1S(=O)(=O)N1CCn2c(nn(C)c2=O)C1 | -13% | 2.3 |
| C[C@H](OC(=O)CNC(=O)OC(C)(C)C)C(=O)N1CCCCCC1 | -12% | 1.29 |
| Cc1nn(-c2nc3ccccc3[nH]2)c2c1[C@@H](c1cccnc1)CC(=O)N2 | 68% | -14.32 |
| Cc1cccn(CC(=O)NCC(=O)Nc2cccnc2)c1=O | -6% | 0.7 |
| COc1ccc(-c2nc3ccc(C(=O)NC4CCCC(C)C4C)cc3nc2-c2ccc(OC)c(OC)c2)cc1OC (configuration not stated) | 24% | -2.87 |
| CC(CNC(=O)C(=O)NC(C)CCc1ccccc1)Cc1ccccc1 (configuration not stated) | -11% | 1.26 |
| CC(C)(C)OC1CC(NCC(=O)NCC2CC2)C1(C)C (configuration not stated) | -5% | 0.8 |
| Cc1ccc[n+](CC2OCc3ccccc3CO2)c1 | 5% | -0.68 |
| CCN1CCN([C@H]2CCN(c3ccnc4c(F)cc(Cl)cc34)C2)CC1 | 11% | -1.82 |
| NC(=O)CN1CCC(Nc2nc3ccccc3n2CCO)CC1 | -7% | 1.08 |
| O=C(NCCc1cn2c(n1)CCCC2)c1cccnc1 | -1% | 0.23 |
| Cc1nc2ccc(NC(=O)C3C4C=CC(C4)C3C(=O)O)cc2s1 (configuration not stated) | 7% | -1.15 |
| Cc1ccsc1CNc1ccccc1C(=O)NCc1ncc[nH]1 | 2% | -0.38 |
| FC(F)Oc1ccc(-c2c[n+](-c3cccc(C(F)(F)F)c3)c3n2CCCCC3)cc1 | 39% | -3.9 |
| COCCCN(Cc1ccco1)C[C@H](O)COC(C)(C)C | 2% | -0.27 |
| CN1CCC(Oc2cc(NC(=O)c3cscn3)ccn2)CC1 | -16% | 1.85 |
| COc1ccc(CC(=O)Nc2cc(C)n(-c3cccc(Cl)c3)n2)cc1 | 80% | -8.55 |
| Cc1c(F)cccc1-c1ccc(CNc2cccc(CN3CCC(O)CC3)c2)o1 | 8% | -0.88 |
| CCN=C(NCc1noc(C)n1)NCc1ccccc1OC(C)(C)C | -6% | 0.55 |
| CC[C@H](C)N(CC(=O)N(CCOC)Cc1cccn1Cc1ccccc1)C(=O)c1ccco1 | -8% | 1.33 |
| O=C1NCCCN1C1CCN(Cc2ccc(Cl)c(C(F)(F)F)c2)CC1 | 10% | -1.75 |

| Structure (SMILES) | % Inhibition | Z score |
| --- | --- | --- |
| C[C@@H]1CN(c2nc(C(F)F)nc3ccc(F)cc23)C[C@H](C)N1 | -4% | 0.64 |
| COc1ccc(Cn2nnc3cc(C(=O)Nc4ccc(C)cc4C)ccc32)cc1 | -2% | 0.34 |
| Cc1nc(CNC[C@H](O)c2ccc(Cl)c(F)c2)cs1 | 10% | -1.19 |
| O=C(NCC1CC1)c1ccc2[nH]c3c(c2c1)CCCCC3 | -12% | 1.65 |
| CCN(C(=O)c1ccccc1Cc1ccc(C)cc1)C1CCOCC1 | -13% | 1.36 |
| NC1CC(c2cc(N3CCCCCCCC3)ncn2)C1 (configuration not stated) | -23% | 2.99 |
| COc1cccc(S(=O)(=O)N2CCC(c3cc(N)on3)CC2)c1 | 19% | -2.95 |
| CCOCCCNC(=O)C1CCN(C(=O)c2cc3oc(C)cc3n2Cc2c(F)cccc2Cl)CC1 | -1% | 0.06 |
| CC1CN(C(=O)c2cc(F)cc3c(=O)c4cc(F)ccc4[nH]c23)CC(C)O1 (configuration not stated) | -10% | 1.65 |
| COc1ccc(-n2c(-c3sc(Nc4ccc(Cl)cc4)nc3C)nc3ccccc3c2=O)cc1 | -3% | 0.38 |
| CNC(=O)[C@@H]1C[C@@H](Nc2ccnc(OC)c2C#N)CN1Cc1ccccn1 | 2% | -0.32 |
| Cc1cc(C)c(C(=O)N2C[C@H](F)C[C@H]2C(N)=O)o1 | 1% | -0.13 |
| CC(C)Nc1nc2nonc2n2cnnc12 | 77% | -8.71 |
| O=c1[nH]c(=O)n(CCS(=O)(=O)c2ccccc2)cc1Cl | -11% | 1.09 |
| CC1(C)CCCN1S(=O)(=O)c1onc(C2CC2)c1Cl | -3% | 0.41 |
| CC1=Nc2ccccc2C12CCN(C(=O)Nc1cncc(F)c1)CC2 | 11% | -1.44 |
| CC(C)(C[C@H]1CCCN(C(=O)C2(C)CCCC2)C1)C(N)=O | -4% | 0.57 |
| O=C(COc1ccc(Cl)cc1)N1CC(=O)N2CCc3ccccc3[C@@H]2C1 | -8% | 1.08 |
| OCCOc1cncc(N2CCOC3(CCCCCC3)C2)n1 | 8% | -0.67 |
| O=C(O)[C@H]1CCCN(C2CCN(Cc3ccccc3)CC2)C1 | -13% | 1.5 |
| CCCC1CCC(c2ccc(OC(=O)c3cccc(C(=O)OC)n3)cc2)CC1 (configuration not stated) | -10% | 1.93 |

| Structure (SMILES) | % Inhibition | Z score |
| --- | --- | --- |
| COCC1(CNC(=O)CNC(C)=O)CCCC1 | -5% | 0.85 |
| O=C1COc2ccccc2N1Cc1nc(-c2ccc(N3CCOCC3)cc2)no1 | -19% | 2.51 |
| O=C1NCCCOc2cccc(c2)[C@H]2c3ccc(cc3CCN2C(=O)CCN2CCOCC2)Oc2ccc(O)c1c2 | 39% | -8.79 |
| O=C1N[C@H]2C[C@@H](C(=O)NC[C@H]3O[C@H](CCOc4cc(-c5ccccc5)ccc41)CC[C@@H]3O)N(Cc1ccc3c(c1)OCO3)C2 | 51% | -1.36 |
| CC1CC(NCCc2cc(F)cc3c2OCOC3)CN1C1CC1 (configuration not stated) | -5% | 0.45 |
| CCCCN(C(=O)Nc1nc2ccccc2s1)C1CC1 | -5% | 0.64 |
| CC1(C)OCc2cc(CNc3ccc4oc(=O)[nH]c4c3)ccc2O1 | 96% | -13.84 |
| CN(C)c1ccc([C@@H](CNC(=O)c2cccc(F)c2)c2c[nH]c3ccccc23)cc1 | 2% | -0.26 |
| Oc1cc(CC[C@H]2CCCCN2)cc(-c2cnc3ccccc3n2)c1 | 59% | -7.37 |
| COCC(=O)N[C@H]1CO[C@H]2[C@@H]1OC[C@@H]2Nc1nccc(-c2cccc(C#N)c2)n1 | 50% | -0.95 |
| O=c1[nH]nc(Cn2ccnc2)n1Cc1ccc(Cl)cc1Cl | 0% | -0.08 |
| OCc1cc(CO)c(O)c(CCc2ccccc2)n1 | -7% | 1.32 |
| O[C@@H](Cc1ccc2ccccc2n1)c1ccccc1 | 33% | 0.78 |
| O=C(NCCn1c(=O)[nH]c2ccsc2c1=O)c1ccccc1Cl | -10% | 1.7 |
| Cc1cc(NC(=O)c2cccc(-n3ccnn3)c2)nc(=O)[nH]1 | -14% | 2.12 |
| C[C@H](NC(=O)CNC(C)(C)C)c1ccc(F)cc1F | -4% | 0.48 |
| COc1ccc(CCc2nc(NC(=O)c3nc(C)sc3C)n[nH]2)cc1OC | 71% | -9.67 |
| COC(=O)[C@H]1CCc2nnc(Cc3ccc(F)cc3)n2C1 | -9% | 1.42 |
